From PubChem
The list is not random: actives were taken first. Their share in the collection is about 19%.
TDP1 cell CPT: DT40-hTDP1 cell growth loss with CPT | chicken DT40 Tdp1-/-;hTDP1 cells + 20 nM CPT, ATP luminescence, 48 h | Potency, µM (doses to about 46.2 µM), inactives show top-dose activity change, negative = growth inhibition, usual class: inhibitors | 420,000 compounds, 12% hits | AID 686979; note: nearly all actives have a fitted effect of over 55% in size
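Cell growth measured by CellTiter-Glo luminescence after a minimum 48 h, 37 C compound exposure with 20 nM CPT in Tdp1-knockout DT40 cells stably expressing hTDP1, seeded 400/well; qHTS titration format.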
KB-3-1 tox: kills parental KB-3-1 adenocarcinoma cells; 400,000 compounds, 1.4% hits; Potency, µM (doses to about 46.1 µM), most hits filed as cytotoxic; KB-3-1 viability, CellTiter-Glo ATP luminescence, 72 h; AID 1347075; note: nearly all actives have a fitted effect of over 60% in size
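KB-3-1 parental drug-naive adenocarcinoma cells in DMEM/10% FBS, incubated 72 h at 37 C with pin-transferred compounds across a concentration series. Viability by CellTiter-Glo luminescence; concentration-response curves fitted after normalization.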
KB-V1 cytotox: kills drug-selected multidrug resistant KB-V1 cells; KB-V1 MDR cells viability, CellTiter-Glo, 72 h; Potency, µM (highest dose often 46.1 µM), actives largely listed as cytotoxic; 400,000 compounds, 3.4% hits; AID 1347076; note: nearly all actives have a fitted effect of over 60% in size
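Drug-selected KB-V1 cells, grown in DMEM lacking phenol red with 10% FBS, receive compound titrations; after three days at 37 degrees C, surviving cell ATP is quantified by CellTiter-Glo luminescence and responses normalized and curve-fitted.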
HT1080-NT tox: kills 2HG-producing HT-1080-NT fibrosarcoma cells; HT-1080-NT fibrosarcoma viability, CellTiter-Glo ATP luminescence, 48 h; Potency, µM (doses to about 46.1 µM), inactives show at the highest dose activity, negative = less viability, most hits filed as cytotoxic; 360,000 compounds, 1.6% hits; AID 686970;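 note: NT is the 2HG producing partner of a matched IDH1 knockdown line; 0% = DMSO-treated cells and -100% = media-only wells without cells; nearly all actives have a fitted effect of over 55% in size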
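Fibrosarcoma NT cells, 750 per well in 5% FBS RPMI, were exposed to compound for 48 hours. Viability: CellTiter-Glo luminescence.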
TDP1 cell noCPT: qHTS for Inhibitors of human tyrosyl-DNA phosphodiesterase 1 (TDP1): qHTS in cells in absence of CPT; DT40 Tdp1-/- hTDP1 cells, no CPT, ATP luminescence, 48 h; Potency, µM (series often up to 46.2 µM), inactives show at the highest dose activity change, negative = growth inhibition, actives largely listed as inhibitors; 420,000 compounds, 15% hits; note: nearly all actives have a fitted effect of over 55% in size
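DT40 Tdp1-/-;hTDP1 cells, no CPT (DMSO vehicle only), 400 cells/well; compounds pin-transferred; ≥48 hr, 37 °C; CellTiter-Glo 30 min RT dark, luminescence read.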
HT1080 IDH1KD tx: toxicity to HT-1080 IDH1 knockdown cells (counter line); HT-1080 IDH1 knockdown viability, ATP luminescence, 48 h; 360,000 compounds, 2% hits; AID 686971; Potency, µM (doses to about 46.1 µM), for inactives: top-dose activity, negative = toxicity, usual class: cytotoxic;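 note: 0% = DMSO wells and -100% = cell-free medium wells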
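In this qHTS, HT-1080 cells depleted of IDH1 are exposed for 48 h at 37 °C to compound titrations. Toxicity is scored from CellTiter-Glo luminescence, with DMSO as full viability and medium alone as none.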
Numbers without * were called inactive; i = inactive; ? = inconclusive; . = no result shown; ! = not active in a repeat; [ ] = dose if it differs, or a comment. Calls come from the whole dose curve; as a rule, active = well fitted curve in the direction sought with a large enough effect; inconclusive = small, poorly fitted or top-dose-only effect, or another doubt; inactive = no such curve, though single readings can be large; an effect the other way counts as inactive or inconclusive. Unless noted, % is set by controls: 0 for no effect and ±100 for the full control effect; potency is the fitted concentration of half-maximal effect.

SMILES | TDP1 cell CPT | KB-3-1 tox | KB-V1 cytotox | HT1080-NT tox | TDP1 cell noCPT | HT1080 IDH1KD tx
CC(=O)Nc1ccc(Oc2ccccc2)cc1 | 2.2% | i | i | 0.4% | 2.2% | -3.0%
Cc1ccc([C@H]2C[C@@H](n3cc(COC(=O)c4ccccc4)nn3)[C@H](O)CN2C(=O)c2cccs2)cc1 | -18.2% | i | i | -5.6% | ? | 2.1%
O=C1Nc2ccccc2C(=O)N(C2CCCC2)C1C(=O)NC1CC1 (stereo not given) | -4.8% | i | i | 16.6% | 5.7% | 16.1%
COC(C[C@@H]1O[C@H]1C(=O)COCc1ccccc1)OC | 16.4µM* | i | i | 7.5% | 20.6µM* | 7.1%
CC(C)NC(=O)c1cccc2c(-c3ccc(F)c(F)c3)coc12 | ? | i | i | -13.8% | 20.6µM* | -27.3%
O=C(NCCc1ccccc1)C1CCN(C(=O)c2ccc([N+](=O)[O-])cc2)CC1 | -4.7% | i | i | 10.6% | 3.2% | 6.5%
COc1cccc(NC(=O)c2nc(S(C)(=O)=O)ncc2Cl)c1 | 1.03µM* | i | i | 5.17µM* | 0.651µM* | 8.2µM*
CCCCCC(=O)N1C[C@@H](O)[C@H](n2cc(C3CC3)nn2)C[C@@H]1c1ccccc1 | ? | i | i | -3.5% | 16.4µM* | -3.8%
CCOc1ccccc1Nc1cc(C)nc2ccc(C)cc12 | ? | ? | 11.6µM* | ? | 20.6µM* | ?
COc1ccc(OCC(O)Cn2ccnc2C)cc1 (stereo not given) | -2.4% | i | i | 4.9% | -25.9% | 10.5%
O=C1CCCc2nn(-c3ccccc3)c(-c3ccncc3)c21 | ? | i | i | 8.2% | 16.4µM* | 13.2%
CNc1cnc(-c2ccc(O)c(OC)c2)cn1 | 16.4µM* | i | i | -3.8% | ? | -15.6%
COc1ccc(Nc2ccc3cc(S(=O)(=O)N4CCCC4)ccc3n2)cc1OC | 18.4µM* | i | i | . | 20.6µM* | .
Cc1cc(C)cc(OCCSc2nc3ccc(NC(=O)c4ccc5c(c4)OCO5)cc3s2)c1 | ? | i | i | . | 5.17µM* | .
CCOC(=O)C(=Cc1ccc(-c2ccsc2C(=O)OC)o1)C(=O)OCC | 25.9µM* | ? | ? | 4.1% | ? | ?
O=c1c(-c2ccc(F)cc2)nc2cnc(N3CCNCC3)nc2n1-c1ccccc1 | 14.6µM* | . | . | . | ? | .
COc1ccc(-c2csc(NC(=O)CSc3ncn[nH]3)n2)cc1OC | ? | i | i | -1.4% | ? | -0.8%
CC(C)C(=O)Nc1ccc(C(=O)CN2C(=O)NC3(CCOc4ccccc43)C2=O)cc1 (stereo not given) | ? | i | i | 8.4% | ? | -0.8%
Cc1cc(C)cc(N(C(=O)c2csnn2)C(C(=O)NC2CCCCC2)c2ccccn2)c1 (stereo not given) | -19.1% | i | i | -10.2% | ? | -0.2%
CCOC(=O)c1cc(-c2ccccc2)n(CC(=O)Nc2ccccc2OCC)c1C | -81.1% | . | . | . | 9.2µM* | .
CCOC(=O)N1CCN(C(=O)CSc2nc3c([nH]c4ccccc43)c(=O)n2CCOC)CC1 | ? | i | i | -4.3% | 18.4µM* | -21.5%
CCCCCCN1C[C@@H](n2cc(COC(=O)c3ccccc3)nn2)[C@H](O)C[C@@H]1c1ccccc1 | ? | i | i | 0.0% | ? | 17.5%
COc1cccc(-c2ccc(C#N)c(SCC(=O)NCCc3ccccc3)n2)c1 | -8.3% | i | ? | -11.1% | -7.0% | -13.5%
CCc1c(-c2ccccc2)nc2ccccc2c1C(=O)NCCc1ccccc1 | ? | . | . | . | 23.1µM* | .
CCC1CCCCN1C(=O)CSc1nnc(CNC(=O)c2c(F)cccc2Cl)o1 (stereo not given) | -15.1% | i | i | 13.9% | 3.5% | -1.2%
SMILES | TDP1 cell CPT | KB-3-1 tox | KB-V1 cytotox | HT1080-NT tox | TDP1 cell noCPT | HT1080 IDH1KD tx
COc1ccccc1Cc1c(-c2ccco2)nc2cc(C)c(Br)c(C)n12 | ? | ? | i | ? | 23.1µM* | ?
Cc1cc(Nc2cccc(C(F)(F)F)c2)nc2ccc(NC(=O)c3cncc(Br)c3)cc12 | 5.8µM* | . | . | . | 5.17µM* | .
CC(=O)c1ccc(N2CCN(S(=O)(=O)c3cc4c(cc3C)NC(=O)CO4)CC2)cc1 | -23.8% | i | i | ? | ? | ?
COc1cc(NC(=O)c2cccs2)c(OC)cc1NC(=O)c1ccco1 | -11.4% | i | ? | 3.9% | -18.2% | -3.3%
CCOc1ccccc1CNC(=O)CN1C(=O)CCc2cc(S(=O)(=O)N3CCCCC3)ccc21 | ? | i | i | . | 20.6µM* | .
CN(Cc1cccc(F)c1)C(=O)c1cccc(S(=O)(=O)N2CCN(Cc3ccccc3)CC2)c1 | ? | ? | ? | -1.4% | ? | -5.1%
CCCCN(C)C(=O)C1CCCN(S(=O)(=O)c2ccc3c(c2)oc(=O)n3C)C1 (stereo not given) | ? | i | i | -0.6% | -11.4% | -1.2%
O=C(COc1ccccc1-c1ccccc1)NCCN1C(=O)S/C(=C\c2cccnc2)C1=O | 16.4µM* | i | ? | -16.2% | 16.4µM* | -19.0%
CCN(CC)S(=O)(=O)c1ccc(C(=O)NCC(c2cccs2)N2CCOCC2)cc1 (stereo not given) | ? | i | ? | -11.6% | -15.1% | 6.9%
CCN(CC)S(=O)(=O)c1ccc(N2CCOCC2)c(NC(=O)c2cccc3ccccc23)c1 | 25.9µM* | i | i | -7.1% | 16.4µM* | -4.9%
CNC(=O)CCc1nc(-c2ccc(C(C)(C)C)cc2)no1 | ? | i | i | 1.1% | 13µM* | 4.6%
COc1cc(OC)cc(C(=O)NNC(=O)c2ccccn2)c1 | 2.91µM* | i | ? | -27.0% | 6.51µM* | ?
COc1cccc(NC(=O)COC(=O)c2c(NC(C)=O)sc(C)c2C)c1 | -23.7% | i | ? | -5.5% | 3.7% | 3.5%
CC1=C(C(=O)OCc2ccc3c(c2)OCO3)C(c2ccc(O)c([N+](=O)[O-])c2)NC(=O)N1 (stereo not given) | -10.2% | i | i | -13.2% | ? | -7.7%
CCOc1ccc(-c2nc(N)ncc2Oc2ccccc2Br)c(O)c1 | ? | i | i | ? | ? | 23.1µM*
C=CCn1cn[nH]c1=S | 5.17µM* | i | i | 10.5% | 0.2% | 16.8%
